Measurements published in the supplement of paper PMC4840960.

Experiments:
[1] = test system: E18 rat cortical neuron-glia co-culture; assay: fiber score / MBP score (myelination specific beyond OL differentiation) (ratio); higher = more myelination-specific MBP alignment; conditions: 1 µM; treatment time: 8 days (DIV5-DIV13)
How it was run: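 Library compounds were applied at 1 or 5 µM in myelination medium, DIV5 to DIV13, to primary E18 rat cortical co-cultures grown at 20,000 cells/well in 96-well plates. After 4 % paraformaldehyde fixation and MBP/Olig2/DAPI immunostaining, four 10X fields per well in duplicate wells were scored. Each value is continuous MBP fiber length per Olig2+ nucleus divided by thresholded MBP area × intensity per Olig2+ nucleus.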

[2] = test system: E18 rat cortical neuron-glia co-culture; assay: myelination (MBP fiber length per Olig2+ nucleus), % of 1 µM DAPT response (DMSO = 0) (% of DAPT); higher = more myelination, active = 50 or more; conditions: treatment time: 8 days (DIV5-DIV13)
How it was run: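 Library compounds at 1 or 5 µM in myelination medium were applied from DIV5 to DIV13 to papain-dissociated E18 rat cortical co-cultures seeded at 20,000 cells/well on poly-d-lysine/laminin 96-well plates. Fixed cells (4 % paraformaldehyde) were immunostained for MBP and Olig2 with DAPI, and four 10X fields were analysed in each duplicate well. Continuous straight MBP fiber length per Olig2+ nucleus was set to 0 for 0.1 % DMSO and to 100 for a 1 µM positive control.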

| SMILES | fiber score / MBP score [1] | myelination ([2]; 1 µM) | myelination ([2]; 5 µM) |
| --- | --- | --- | --- |
| CCCCCNC(=N)N/N=C/c1c[nH]c2ccc(OC)cc12 [Tegaserod] | 0.56 | -17.1 (inactive) | – |
| Nc1nc(O)c2ncn(CCC(CO)CO)c2n1 [Penciclovir] | 0.784 | 3 (inactive) | < -37.3 (inactive) |
| OCCN1CCN(CCCN2c3ccccc3Sc3ccc(C(F)(F)F)cc32)CC1 [Fluphenazine] | 0.784 | 3 (inactive) | < -37.3 (inactive) |
| OCCN1CCN(CCCN2c3ccccc3Sc3ccc(Cl)cc32)CC1 [Perphenazine] | 0.338 | -21.7 (inactive) | – |
| CCOC(=O)C1=C(C)NC(C)=C(C(=O)OCC)C1c1ccccc1/C=C/C(=O)OC(C)(C)C [Lacidipine] | 0.575 | -18.6 (inactive) | – |
| Clc1ccc(CO/N=C(\Cn2ccnc2)c2ccc(Cl)cc2Cl)c(Cl)c1 [Oxiconazole] | 0.501 | -25.1 (inactive) | – |
| CC(C)(O)c1ccccc1CC[C@@H](SCC1(CC(=O)O)CC1)c1cccc(/C=C/c2ccc3ccc(Cl)cc3n2)c1 [Montelukast] | 0.64 | -10.2 (inactive) | – |
| CCN(CC)C(=S)SSC(=S)N(CC)CC [Disulfiram] | 1.15 | 148 | – |
